Source: PubChem
RGS4 inhibitor: blocks human RGS4-accelerated GTP hydrolysis; Transcreener GDP fluorescence polarization, RGS4-accelerated GTP hydrolysis; P49798; Potency, µM (highest dose often 114 µM), usual class: inhibitors; AID 504845; actives 0.039% (n = 390,000); further: nearly all actives have a fitted effect of over 75% in size
Target sequence (P49798 whole entry, looked up): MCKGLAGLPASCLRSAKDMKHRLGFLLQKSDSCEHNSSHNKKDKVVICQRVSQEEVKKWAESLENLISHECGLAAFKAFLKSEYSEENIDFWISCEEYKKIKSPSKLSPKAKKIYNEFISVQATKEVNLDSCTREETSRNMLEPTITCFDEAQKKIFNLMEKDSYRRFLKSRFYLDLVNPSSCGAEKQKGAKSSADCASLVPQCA
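MLSMR compounds (23 nl, pin-transferred) preincubated 10 min at room temperature with a 500nM (2x) first reagent, then RGS4 at 900nM (2x) plus Transcreener GDP mix added; fluorescence polarization (620/688 nm) read before and after 90 min at 30 °C.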
PTAP TSG101 blk: blocks PTAP/TSG101 interaction to inhibit HIV-1 budding. 340,000 tested, under 10 active. Potency, µM (top dose mostly 115 µM), hits mostly inhibitors. Fluorescence polarization, FITC-PTAP peptide / Tsg101 binding. Q99816; active means well fitted inhibition curve with a large enough effect in the main read-out, with a control signal flat, not every such curve was filed as active; inconclusive means small, poorly fitted or top-dose-only effect, or effect the other way, or a change in a side signal; inactive means no such curve, though single readings can be large or run the other way
Target sequence (Q99816 whole entry, looked up): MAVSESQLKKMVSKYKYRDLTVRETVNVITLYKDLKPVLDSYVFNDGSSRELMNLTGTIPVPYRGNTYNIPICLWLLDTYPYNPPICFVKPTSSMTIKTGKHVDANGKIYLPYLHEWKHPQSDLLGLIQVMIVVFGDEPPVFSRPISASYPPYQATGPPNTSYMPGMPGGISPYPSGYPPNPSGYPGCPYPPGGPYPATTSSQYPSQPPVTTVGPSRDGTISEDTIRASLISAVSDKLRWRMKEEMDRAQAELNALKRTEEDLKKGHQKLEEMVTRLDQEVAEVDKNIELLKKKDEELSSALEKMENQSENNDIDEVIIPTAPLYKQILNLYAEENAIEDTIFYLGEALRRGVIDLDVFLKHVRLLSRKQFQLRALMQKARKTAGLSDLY
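Steps: Tsg101 binding domain dispensed (10 uM final), compounds pinned in DMSO, FITC-labeled PTAP-motif peptide added (50 nM final); after 20 min binding at room temperature, polarization measured.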
KB-V1 MDR tox: kills drug-selected multidrug resistant KB-V1 cells | KB-V1 MDR cells viability, CellTiter-Glo, 72 h | Potency, µM (top dose mostly 46.1 µM), hits mostly cytotoxic | actives 3.4% (n = 400,000) | AID 1347076; further: nearly all actives have a fitted effect of over 60% in size
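KB-V1, DMEM (no phenol red) + 10% FBS; cpd pin-transferred, titration series; 72 h, 37 degrees C; CellTiter-Glo, luminescence. Data normalized, curve-fit.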
KB-3-1 cytotox: kills parental KB-3-1 adenocarcinoma cells. AID 1347075. KB-3-1 viability, CellTiter-Glo ATP luminescence, 72 h. actives 1.4% (n = 400,000). Potency, µM (doses to about 46.1 µM), most hits filed as cytotoxic; further: nearly all actives have a fitted effect of over 60% in size
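KB-3-1 cells, DMEM (no phenol red) + 10% FBS; compound by pin transfer, 72 h, 37 °C. Readout: CellTiter-Glo luminescence after 10 min. Data normalized, curve-fitted.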
MCF10A rereplic: DNA re-replication induction in MCF 10a cells. AID 624296. MCF 10A DNA re-replication, Hoechst nuclear intensity, 48 h. actives 2.9% (n = 350,000). Potency, µM (series often up to 46.1 µM), usual class: activators; further: nearly all actives have a fitted effect of over 50% in size
SW480 rereplic: induces DNA re-replication in SW480 colon adenocarcinoma cells | actives 1.8% (n = 340,000) | Potency, µM (doses to about 46.1 µM), actives largely listed as activators | AID 624297 | SW480 DNA re-replication, Hoechst DNA content imaging, 48 h; further: nearly all actives have a fitted effect of over 55% in size
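DNA re-replication was detected as more nuclei of elevated Hoechst intensity after 48 hr exposure to compound (23 nL pinned per well of 250 cells).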
Large screens that a line does not name were inactive. Sampled rows, rich in hits. Any-hit rate of the full collection: about 6.6%. Unless noted, the call rests on the fitted dose curve; in most records, active means well fitted curve in the direction sought with a large enough effect; inconclusive means small, poorly fitted or top-dose-only effect, or another doubt; inactive means no such curve, though single readings can be large; an effect the other way counts as inactive or inconclusive.

COc1ccc(/C=N/NC(=O)c2cccnc2)cc1CSc1ccccn1	KB-V1 MDR tox inconclusive, KB-3-1 cytotox inconclusive, MCF10A rereplic 13µM, SW480 rereplic 13µM
Cc1[nH]n2c(=O)c3c(nc2c1-c1cccc2ccccc12)CCC3	MCF10A rereplic inconclusive
CCOc1cc(Br)ccc1S(=O)(=O)NCc1ccccc1	RGS4 inhibitor inconclusive, KB-V1 MDR tox 14.6µM
CCc1cccc2c(C(=O)CN3C(=O)NC(C)(c4cccc5ccccc45)C3=O)c[nH]c12 (configuration not stated)	KB-V1 MDR tox 23µM, KB-3-1 cytotox inconclusive, MCF10A rereplic 15µM
Cc1cc(Br)ccc1NC(=O)c1cn(C2CCCC2)c(=O)c2c1c1ccccc1n2C	KB-3-1 cytotox inconclusive (no result: PTAP TSG101 blk, MCF10A rereplic, SW480 rereplic)
O=[N+]([O-])c1ccc(N2CCN(S(=O)(=O)c3ccccc3)CC2)cc1	KB-V1 MDR tox 4.61µM, KB-3-1 cytotox inconclusive, MCF10A rereplic inconclusive
Cc1ccccc1CCNC(=O)c1ccc(Cl)c(S(=O)(=O)N2CC(C)OC(C)C2)c1 (configuration not stated)	KB-V1 MDR tox 1.8µM, KB-3-1 cytotox 5.2µM, MCF10A rereplic inconclusive
CCOc1ccccc1N(CC(=O)N1CCCCCC1)S(C)(=O)=O	none
COc1cc2c(cc1OC)CN(C(=O)c1ccc(Br)o1)CC2	none
c1ccc(Cn2nnnc2C(c2cccs2)N2CCc3ccccc3C2)cc1 (configuration not stated)	MCF10A rereplic inconclusive, SW480 rereplic inconclusive
CCOc1ccc(CCNC(=O)C2CCN(Cc3nc(-c4ccccc4C)oc3C)CC2)cc1OCC	none (no result: PTAP TSG101 blk, MCF10A rereplic, SW480 rereplic)
CCOC(=O)CC(=O)CSc1nc2c(sc(=S)n2-c2ccccc2)c(=O)[nH]1	MCF10A rereplic 16µM
COc1cc(OC)c2c(-c3cccc(-c4ccoc4)c3)cc(=O)oc2c1	MCF10A rereplic 7.3µM, SW480 rereplic inconclusive
S=C1Cc2ccccc2N1	RGS4 inhibitor inconclusive, KB-V1 MDR tox inconclusive, KB-3-1 cytotox 5.8µM, MCF10A rereplic inconclusive, SW480 rereplic inconclusive
c1ccc(CC2CCN(C3=Nc4cccc5cccc3c45)CC2)cc1	KB-V1 MDR tox inconclusive, MCF10A rereplic 9.2µM, SW480 rereplic inconclusive
COc1ccc(COCC(O)CN(Cc2ccco2)Cc2ccccc2O)cc1 (configuration not stated)	KB-V1 MDR tox 21µM
Cc1ccc2[nH]c(=O)c(C(c3nnnn3Cc3ccccc3)N3CCc4ccccc43)cc2c1 (configuration not stated)	RGS4 inhibitor inconclusive, KB-V1 MDR tox inconclusive, SW480 rereplic inconclusive
Cc1ccccc1N(C)C(=O)c1noc2c1COc1ccccc1-2	none (no result: PTAP TSG101 blk, KB-V1 MDR tox, KB-3-1 cytotox, MCF10A rereplic, SW480 rereplic)
COc1cc(C(=O)Nc2cccc(OCc3cc(=O)n4c(C)csc4n3)c2)cc(OC)c1OC	none (no result: PTAP TSG101 blk, MCF10A rereplic, SW480 rereplic)
CNS(=O)(=O)c1cccc(C(=O)OCC(=O)c2cc(C)n(-c3ccc4c(c3)OCO4)c2C)c1	KB-V1 MDR tox inconclusive, KB-3-1 cytotox inconclusive
CC(=O)Nc1ccc(S(=O)(=O)NC2=NCN(C(C)C)CN2)cc1	none (no result: PTAP TSG101 blk, MCF10A rereplic, SW480 rereplic)
O=C1CCCN2N=C(SCC(=O)Nc3ccc([N+](=O)[O-])cc3)SC2=N1	RGS4 inhibitor inconclusive, MCF10A rereplic 5.2µM, SW480 rereplic 2.9µM
COC(=O)C1=C(C)NC(C)=C(C(=O)OC)C1c1ccc(OC(=O)c2oc3ccccc3c2C)c(OC)c1	SW480 rereplic 0.52µM
CC(NC(c1ccccc1)c1ccccc1)C(=O)N1CCCc2ccccc21 (configuration not stated)	KB-V1 MDR tox 13µM, KB-3-1 cytotox 18µM, MCF10A rereplic inconclusive
CC1CCCN(c2ccc(C(=O)NCc3ccccc3)cn2)C1 (configuration not stated)	MCF10A rereplic inconclusive, SW480 rereplic inconclusive
O=C(CNC(=O)c1ccc(Br)o1)NCc1ccc(Cl)cc1	MCF10A rereplic 26µM, SW480 rereplic inconclusive
COc1ccc(C(=O)N/N=C/c2ccc(OC)c(CSc3ccccn3)c2)cc1	none
c1nc(SSc2ncnc3nc[nH]c23)c2[nH]cnc2n1	RGS4 inhibitor inconclusive, KB-V1 MDR tox 2.3µM, KB-3-1 cytotox 5.2µM, MCF10A rereplic inconclusive, SW480 rereplic inconclusive
O=c1cc(-c2ccccc2)nc2cc(-c3ccc(Br)cc3)[nH]n12	MCF10A rereplic 3.3µM
CC(/C=N\NC(=O)Cn1c(C)nc2ccccc21)=C\c1ccccc1	KB-V1 MDR tox inconclusive, KB-3-1 cytotox 18.4µM
Clc1ccc2c(c1)C(N1CCNCC1)Cc1ccccc1S2 (configuration not stated)	KB-V1 MDR tox 21µM, KB-3-1 cytotox inconclusive, MCF10A rereplic inconclusive, SW480 rereplic inconclusive
CCc1ccc(/C([O-])=C(/C(=S)NCCN2CCOCC2)[n+]2ccccc2)cc1	MCF10A rereplic 6.5µM
COc1cccc(Nc2nc(N)nc(-c3oc4ccccc4c3C)n2)c1	KB-V1 MDR tox 4.6µM, KB-3-1 cytotox inconclusive, MCF10A rereplic 7.3µM, SW480 rereplic 13µM
Cc1nn(-c2ccccc2)c2sc(C(=O)Nc3cccc(Br)c3)cc12	KB-3-1 cytotox inconclusive (no result: PTAP TSG101 blk, MCF10A rereplic, SW480 rereplic)
Cc1c(Cl)c([N+](=O)[O-])nn1CCCC(=O)Nc1c(C)n(C)n(-c2ccccc2)c1=O	none
OCCN1CCN(c2ncnc3sc4c(c23)CCCC4)CC1	none
C=CCNc1nc(-c2c(C)nc3ncccn23)cs1	none
COc1cc(OC)c2c(c1C(CCN1CCCC(C)C1)c1ccc(N(C)C)cc1)OC(=O)CC2c1ccc(N(C)C)cc1 (configuration not stated)	none (no result: PTAP TSG101 blk, KB-V1 MDR tox, KB-3-1 cytotox, MCF10A rereplic, SW480 rereplic)
Cc1ccc(N2CC(C)Cn3c2nc2c3c(=O)n(CC(=O)O)c(=O)n2C)cc1 (configuration not stated)	KB-V1 MDR tox inconclusive (no result: PTAP TSG101 blk, MCF10A rereplic, SW480 rereplic)
O=C(Nc1ccc(F)cc1)C1CC(=O)n2cnnc2N1 (configuration not stated)	SW480 rereplic 0.651µM
Cc1ccc(OCCCCn2ccnc2)c(Cl)c1	KB-V1 MDR tox 21µM
CCOC(=O)c1nn(-c2ccccc2)c(C#N)c1NC(=O)c1nn(CC)cc1Br	none
Cc1cc(C)cc(OCC(=O)N/N=C/c2ccc([N+](=O)[O-])o2)c1	KB-V1 MDR tox inconclusive, MCF10A rereplic inconclusive, SW480 rereplic inconclusive
